In all, about 46,000 compounds went through this assay and about 60 (0.1%) were called active. Not shown: some 3% with an inconclusive outcome. The entries come from a sample that favours actives as a whole. Unmarked numbers belong to inactive results. Calls come from the whole dose curve; as a rule, active = well fitted inhibition curve with a large enough effect; inconclusive = small, poorly fitted or top-dose-only effect; inactive = no such curve, though single readings can be large or run the other way.
Potency is the fitted concentration of half-maximal effect.

This assay is described as follows: Primary qHTS assay for Inhibitors of ovarian cancer metastasis using an organotypic tumor microenvironment (TME) model.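 For Potency: count of GFP cancer cells still attached after washing and fixation.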 Note: nearly all actives have a fitted effect of over 65% in size. As to conditions: SKOV3ip1-GFP adhesion/invasion on 3D omental model, fluorescence; series mostly up to 45.8 µM; activity change, negative = inhibition: at the top concentration. From the text:
PI: Ernst Lengyel MD., Ph.D. Department of Obstetrics and Gynecology, Section of Gynecologic Oncology University of Chicago Medicine, Chicago, Illinois. The tumor microenvironment (TME) is a key determinant of metastatic efficiency. We performed a quantitative high-throughput screen (qHTS) of diverse medicinal chemistry tractable scaffolds (44,420 compounds) and pharmacologically active small molecules (386 compounds) using a layered organotypic, robust assay representing the ovarian cancer metastatic TME. This 3D model contains primary human mesothelial cells, fibroblasts, and extracellular matrix, to which fluorescently labeled ovarian cancer cells are added. Initially, 100 compounds inhibiting ovarian cancer adhesion/invasion to the 3D model in a dose-dependent manner were identified. Of those, eight compounds were confirmed active in five high-grade serous ovarian cancer cell lines and were further validated in secondary in vitro and in vivo biological assays. […] Specifically, NCGC00117362 and PP-121 inhibited ovarian cancer adhesion, invasion, and proliferation, whereas milciclib inhibited ovarian cancer invasion and proliferation. […] To evaluate the clinical potential of NCGC00117362, structure - activity relationship studies were performed. […] The three compounds identified have promise as therapeutics for prevention and treatment of ovarian cancer metastasis.
PROTOCOL TABLE (as described by Inglese J, Shamu CE and Guy RK. 2007) SEQUENCE No. (e.g., 1, 2, 3, etc.); […] (e.g., Cells, Incubation, Reagent, etc.); VALUE; DESCRIPTION. 1; Cells; 4 uL; primary human omental fibroblast, black, clear bottom, low base, 1536-well Aurora assay plate. 2; Incubation; 48 hr; 37C. 3; Cells; 3 uL; 1,200 SKOV3ip1-GFP cells. 4; Compounds; 23nL; acoustic dispenser. 5; Incubation; 2 hr; room temperature. 6; Incubation; 16 hr; 37C. 7; Wash; 5 uL; 1x PBS. 8; Fixing; 5 uL; 4% paraformaldehyde (PFA). 9; Incubation; 15 min; room temperature 10; Wash, 5 uL; 1x PBS. 11; Detection; Fluorescence, excitation filter 488 nm, emission filter 509 nm. NOTES (numbers refer to Sequence numbers above) 1. For the 1,536-well format, 40 primary human omental fibroblasts and 400 mesothelial cells were seeded with 0.02 µg fibronectin and 0.02 µg collagen type I in 4 µL of growth media (2.3 mm2; Supplementary Fig. S1A). 2. Assay plates were incubated for 48 hours at 37 C. 3. After incubation, 1,200 SKOV3ip1-GFP were seeded in 3 µL of serum-free media (growth media minus FBS) on top of primary human omental cells. 4. Compounds or controls were added to each well immediately after the addition of the cancer cells. Compounds were screened in four doses (0.36-46 µmol/L), and the plates contained the positive control (Tomatine) in eight doses (0.035-75 µmol/L) and DMSO (equal volume controls) 5 - 6. The plates were incubated at room temperature for 2 hours and then at 37 degrees C for 16 hours. 7 - 10. Following incubation, the media were aspirated and each well washed with PBS (5 µL) and then fixed with 4% paraformaldehyde (PFA; 5 µL). After 15 minutes, the PFA solution was aspirated, PBS (5 µL) was added. 11. The number of GFP-labeled cells analyzed using a fluorescent cytometer TTP LabTech Acumen eX3 using 488 nm excitation filter and 509 nm emission filter. Data was normalized to the DMSO treated for negative and Tomatine treated wells for positive control. REFERENCES: Inglese J, Shamu CE and Guy RK, Reporting data from high throughput screening of small molecule libraries, Nature Chemical Biology, 2007, 3(8): 438-441. doi.org/10.1038/nchembio0807-438. Yasgar A, Shinn P, Jadhav A, Auld DS, Michael S, Zheng W, Austin CP, Inglese J and Simeonov A, Compound Management for Quantitative High-Throughput Screening. J. Assoc. Lab. Auto., 2008, 13: 79-89. doi: 10.1016/j.jala.2007.12.004.
(Quantitative high-throughput screening tests each substance at several concentrations.)
For the compound `CCc1nc2nc(C)cc(Nc3ccc(F)c(Cl)c3)n2n1`, the “activity change, negative = inhibition” value was 27.4%. Still for that read-out and setting: for `O=C(Cn1nc(Cc2cccnc2)c2ccccc2c1=O)N1CCN(c2ccccc2F)CC1` the value was -1.53%. For the compound `O=C(Cn1nc(C(F)(F)F)c2c1CCCC2)Nc1ccc(Cl)cc1`, the “activity change, negative = inhibition” value was 1.23%. In the case of `CCN1CCN(c2ncnc3c2cnn3-c2ccc(C)c(C)c2)CC1`, the “activity change, negative = inhibition” value was -2.4%. In the case of `CC(=O)c1ccc(N2CCN(c3nc4c(S(=O)(=O)c5ccccc5)nnn4c4ccc(Cl)cc34)CC2)cc1`, the “activity change, negative = inhibition” value is -7.59%. With `COc1cc(OC)cc(C(=O)Nc2cc3nn(-c4ccccc4)nc3cc2Cl)c1`, the “activity change, negative = inhibition” value was -12.1%. `COc1ccc(NC(=O)COCc2cc(-c3ccco3)on2)cc1`: the “activity change, negative = inhibition” value was -4.51%. Regarding `Cc1ccc(CSc2oc(-c3cccs3)nc2S(=O)(=O)c2ccc(C)cc2)cc1`, the compound was classed as inactive.

For the compound `COc1ccc(CN2CCc3nc(Nc4ccccc4)ncc3C2)c(OC)c1OC`, the “activity change, negative = inhibition” value is -5.54%. `Cc1nn(Cc2ccc(F)cc2)c(C)c1NC(=O)c1cc(CC(C)C)on1`: the compound was called inactive.

On to `CCOC(=O)c1cc2c(=O)n3ccccc3nc2n(Cc2ccco2)c1=NC(=O)c1ccc(F)cc1`, for which the “activity change, negative = inhibition” value is 15.7%. With `COc1cc(Nc2nc(-c3ccc(OC)c(OC)c3)nc3ccccc23)cc(OC)c1`, the Potency was 10 µM (active). As for `Cc1ccc(S(=O)(=O)N2CCC(C(=O)Nc3cc(C)ccc3C)CC2)cc1`, the “activity change, negative = inhibition” value was -6.77%. As for `CCOC(=O)c1ccccc1NC(=O)c1sc2nc(-c3ccc(F)cc3)cn2c1C`, the “activity change, negative = inhibition” value is 12%. Take `Cc1ccc(Nc2nc3ccccc3nc2-n2nc(C)cc2C)c(Cl)c1`: the “activity change, negative = inhibition” value is -10.1%. Take `CCc1cccc(NC(=O)CN(c2ccc(C)c(C)c2)S(=O)(=O)c2ccsc2C(=O)OC)c1`: the “activity change, negative = inhibition” value was 1.97%. As to `Cc1nnc(SCC(=O)NCc2ccccc2Cl)c2nn(-c3ccccc3)c(C)c12`, the “activity change, negative = inhibition” value was -12.7%. Regarding `COc1ccc(C2(Nc3cccc(F)c3)C(=O)c3ccccc3C2=O)cc1`, the compound was classed as inactive. For the compound `CC(NC(=O)c1cc2c(=O)n3ccccc3nc2n(C(C)C)c1=N)c1ccccc1` (stereo not given), the “activity change, negative = inhibition” value is -15.9%. Regarding `Cc1cccc(N(C)C(=O)c2cc(S(=O)(=O)N3CCCCC3)c[nH]2)c1`, the “activity change, negative = inhibition” value was 5.29%. `Cc1ccc(-n2ncc3c(NCCCn4ccnc4)ncnc32)cc1Cl`: the “activity change, negative = inhibition” value is -4.11%. Still for that read-out and setting: the same measure for `COc1ccc2oc(=O)c(-c3cn4c(n3)sc3cc(OC)ccc34)cc2c1`: -7.31%; for `Cc1ccc(NC(=O)c2oc3ccc(S(=O)(=O)N4CCCCC4)cc3c2C)cc1Cl`: -11.1%. For the compound `CCN1CCN(c2cc(C)c3cc(NC(=O)c4cc(Cl)ccc4OC)ccc3n2)CC1`, the Potency was 3.55 µM (active).

As to `O=C(Nc1ccc(-c2nc3cc(NC(=O)c4ccccc4Cl)ccc3o2)cc1)c1ccccc1Cl`, the “activity change, negative = inhibition” value is -29.1%.

`O=C(NCCc1ccccc1)c1ccc2c(c1)N(Cc1ccc(F)cc1)C(=O)c1ccccc1S2(=O)=O`: the “activity change, negative = inhibition” value was 6.62%. In the case of `Cn1c(SCC(=O)N2CCCc3ccccc32)ncc(C(=O)Nc2ccc(F)cc2)c1=O`, the “activity change, negative = inhibition” value was -22.2%. For the compound `COc1ccccc1CNC(=O)CS(=O)(=O)c1cccc2nsnc12`, the compound was called inactive. As for `CCOC(=O)c1c(N)n(-c2cccc(C)c2C)c2nc3ccccc3nc12`, the “activity change, negative = inhibition” value is -16%. As to `CCc1ccc(NC(=O)CSc2nc3c([nH]c4ccccc43)c(=O)n2-c2cccc(OC)c2)cc1`, the “activity change, negative = inhibition” value is -0.478%.

`CC=CC[C@@H](C)C(=O)[C@H]1C(=O)N[C@@H](C(C)C)C(=O)N(C)CC(=O)N(C)[C@@H](CC(C)C)C(=O)N[C@@H](C(C)C)C(=O)N(C)[C@@H](CC(C)C)C(=O)N[C@@H](C)C(=O)N[C@H](C)C(=O)N(C)[C@@H](CC(C)C)C(=O)N(C)[C@@H](CC(C)C)C(=O)N(C)[C@@H](C(C)C)C(=O)N1C`: the “activity change, negative = inhibition” value was -11.6%. The same measure, in the same setting: for `COc1ccc(C2CC(=O)Nc3c2c(=O)nc2c(C)cccn32)cc1OC` (stereo not given) the value was 12.3%. Regarding `CO[C@H]1O[C@@H]2O[C@@]3(C)CC[C@@H]4[C@@H](C)CC[C@@H]([C@H]1C)[C@@]24OO3`, the “activity change, negative = inhibition” value was -30.6%. In the case of `CCCCOc1ccc(NC(=O)c2cc3c(n(-c4ccc(Cl)cc4)c2=O)CCCC3=O)cc1`, the outcome was inactive.

Consider `CO[C@H]1C[C@@H]2CC[C@@H](C)[C@@](O)(O2)C(=O)C(=O)N2CCCC[C@@H]2C(=O)O[C@H]([C@@H](C)C[C@@H]2CC[C@H](O)[C@H](OC)C2)CC(=O)[C@H](C)C=C(C)[C@@H](O)[C@@H](OC)C(=O)[C@H](C)C[C@H](C)C=CC=CC=C1C`, for which the “activity change, negative = inhibition” value was 33.7%. Turning to `COc1cc(C(=O)N2CCC(c3ccncc3)CC2)cc(OC)c1OC`, the “activity change, negative = inhibition” value is -0.392%. As for `Cc1nn(-c2ccc(N3CCCCC3)nn2)c(C)c1CCC(=O)NCc1ccc(F)cc1`, the outcome was inactive.

For the compound `Cc1nc2c(-c3ccccc3)c(C)nn2c(C)c1CCC(=O)NCCc1ccccc1`, the “activity change, negative = inhibition” value was 5.93%. Regarding `CON=C(C(=O)N[C@@H]1C(=O)N2C(C(=O)OCOC(=O)C(C)(C)C)=C(C=Cc3scnc3C)CS[C@H]12)c1csc(N)n1`, the “activity change, negative = inhibition” value was 25.4%.

Consider `CC=CCC=CCCC(=O)[C@H]1O[C@@H]1C(N)=O`, for which the “activity change, negative = inhibition” value was -0.0997%.

On to `CCc1nccn1S(=O)(=O)c1cc(Br)ccc1Br`, for which the “activity change, negative = inhibition” value is 9.09%. Take `COc1ccc(-c2cn3c(n2)sc2cc(C(=O)Nc4ccc(F)cc4)ccc23)cc1`: the “activity change, negative = inhibition” value is 5.93%. Still for that read-out and setting: the same measure for `CCc1ccc(S(=O)(=O)c2nnn3c2nc(NCc2ccccc2OC)c2cc(Cl)ccc23)cc1`: 0.872%; for `Cn1c(=O)c2c(n3c4ccccc4nc13)NC(=O)CC2c1cccc(Cl)c1` (stereo not given): -3.87%; for `COc1cccc(CNC(=O)CN2C(=O)CCc3cc(S(=O)(=O)N4CCOCC4)ccc32)c1`: 0.82%. Take `CCOC(=O)N1CCN([N+]([O-])=NOc2ccc([N+](=O)[O-])cc2[N+](=O)[O-])CC1`: the “activity change, negative = inhibition” value was -4.51%. As for `CSc1ccc(NC(=O)Cn2nnnc2-c2ccccc2F)cc1`, the outcome was inactive.

On to `COc1ccc(CNC(=O)CSc2nc3ccccc3nc2Cc2ccccc2)cc1`, for which the “activity change, negative = inhibition” value is -20.8%. Take `COc1ccc(Cn2ccc3nc(C)c(C(=O)Nc4ccc(C)c(F)c4)cc3c2=O)cc1`: the call was inactive.

In the case of `COc1ccccc1-c1nnc(SCC(N)=O)o1`, the “activity change, negative = inhibition” value is -1.31%. Consider `CC(C)(C)C1CCc2c(sc(NC(=O)c3ccccc3F)c2C(=O)N2CCCCC2)C1` (stereo not given), for which the compound was classed as inactive. Same read-out and setting: for `Cc1ccc(/C=C(\C#N)C(=O)Nc2cc(C)ccc2C)cc1` the value was “inactive”; for `Fc1ccc(-n2ncc3c(Nc4ccc(Oc5ccccc5)cc4)ncnc32)cc1`, “inactive”. As for `COc1ccc(-c2cc(C(F)(F)F)n3nc(-c4ccccc4)cc3n2)cc1OC`, the compound was called inactive. Turning to `Cc1ccc(Cn2c(CNC(=O)Cc3cccc(C)c3)nc3cccnc32)cc1`, the “activity change, negative = inhibition” value was -12.9%.

Values taken from PubChem BioAssay AID1963576 (National Center for Advancing Translational Sciences (NCATS), 2024).
